Assay results reported in PubChem BioAssay (NCI).
This is part of a sample that, as a whole, favours compounds with a hit. Of some 83,000 tested, about 20% had one in any assay.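 Single-concentration screen, 48 h exposure, 96-well plates. Endpoint: percent growth. Below 10 = active.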 Activity calls are given as the source filed them.

Assays:
Test in all cases: NCI-60 one-dose screen, 48 h (100 = growth as untreated, 0 = no growth, -100 = all killed)
Conditions in all cases: 10 µM unless noted
[1] = system: SR leukemia
[2] = system: RPMI-8226 leukemia
[3] = system: OVCAR-8 ovarian
[4] = system: OVCAR-5 ovarian
[5] = system: OVCAR-4 ovarian
[6] = system: IGROV1 ovarian
[7] = system: OVCAR-3 ovarian
[8] = system: HS 578T breast
[9] = system: NCI/ADR-RES ovarian
[10] = system: SK-OV-3 ovarian

Measured: growth

COc1cccc(NC(=O)c2cccc(-c3cc(=O)c4c(OC)c(OC)c(OC)cc4o3)c2)c1
inactive: [1] 41.9% | [2] 17% | [3] 47% | [4] 90.1% | [5] 62.6% | [6] 53.3% | [7] 66.6% | [8] 46.2% | [9] 64.8%

COc1ccc(-c2nc3sccn3c2/C=C/C(=O)c2cc(OC)c(OC)c(OC)c2)cc1
active: [2] -39.1%
inactive: [1] 55.4% | [3] 49.9% | [4] 103% | [5] 54.7% | [10] 68.5% | [8] 71.1% | [9] 47.5%

CCCCCCN(C)Cc1ccc(OCCOc2ccc(CN(C)CCCCCC)cc2)cc1
active: [1] -43.7% | [2] -14.4% | [8] -22% | [9] 1.98%
inactive: [3] 47.7% | [4] 42.9% | [5] 31.4% | [10] 48.6% | [7] 44.9%

CCn1ccnc1C(=O)/C=C/c1ccc(CC(=O)Nc2ccc(F)cc2)cc1
active: [2] 2.37% | [3] -2.13% | [9] 4.48%
inactive: [1] 14.8% | [4] 44.5% | [5] 35.4% | [10] 86.6% | [6] 32.3% | [8] 52.5%

COc1cccc(CNCCN2C(=O)c3ccc4c5c(ccc(c35)C2=O)C(=O)N(CCNCc2cccc(OC)c2)C4=O)c1
active: [1] -27.8% | [2] -14.8%
inactive: [3] 68.3% | [4] 120% | [5] 75.9% | [10] 114% | [6] 75.9% | [8] 121% | [9] 88.8%

O=S(=O)(O)c1cc(O)c2c(N=Nc3ccc(Nc4ccccc4)c4c(S(=O)(=O)O)cccc34)cc(S(=O)(=O)O)cc2c1
inactive: [1] 111% | [2] 109% | [3] 97% | [4] 105% | [5] 113% | [10] 104% | [7] 107% | [8] 101% | [9] 102%

COc1cc2c(cc1[N+](=O)[O-])-c1ccc([N+](=O)[O-])cc1/C2=N/NC(N)=S
inactive: [1] 42.6% | [2] 66.1% | [3] 51.9% | [4] 98.9% | [5] 57.6% | [10] 96.5% | [6] 47.9% | [8] 77.3% | [9] 69.6%

O=C(NCCc1ccccn1)OCc1nc2nc(Cl)nc(N3CCOCC3)c2[nH]1
active: [1] -23.3% | [2] -23.8% | [3] -0.399%
inactive: [4] 69.9% | [5] 28.6% | [10] 30.1% | [6] 23.9% | [8] 16.5% | [9] 16.6%

CC(=O)[C@@H]1CC[C@]2(C(N)=O)CC[C@]3(C)[C@H](CC[C@@H]4[C@@]5(C)CCC(=O)C(C)(C)[C@@H]5CC[C@]43C)[C@@H]12
inactive: [1] 94.4% | [2] 80.4% | [3] 109% | [4] 101% | [5] 89.1% | [10] 90.6% | [6] 107% | [8] 120% | [9] 98.7%

CC(=O)OCC(=O)C1(O)C(C)CC2C3C=C(C)C4=Cc5c(cnn5-c5ccccc5)CC4(C)C3C(O)CC21C (stereo unspecified)
inactive: [3] 44.9% | [4] 25.3% | [5] 43.2% | [10] 43.1% | [7] 11.5% | [9] 35%
active: [1] 2.76% | [2] -18.3%

CC(C)CN(C(=O)c1ccc(Cl)cc1)c1c(N)n(CC(C)C)c(=O)[nH]c1=O
inactive: [1] 64.1% | [2] 84.8% | [3] 93.8% | [4] 88.3% | [5] 107% | [10] 26.8% | [7] 115% | [8] 84.8% | [9] 101%

CC(O)(CO)c1ccccc1 (stereo unspecified)
inactive: [1] 112% | [2] 113% | [3] 100% | [4] 94.9% | [5] 103% | [10] 106% | [6] 97.2% | [8] 100% | [9] 103%

COc1ccc2c(c1)OC13Oc4cc(OC)ccc4C=C1CCCC3=C2
active: [1] 4.94% | [2] -20.6%
inactive: [3] 47.7% | [4] 47.2% | [5] 55.2% | [10] 60.1% | [6] 41.4% | [8] 45% | [9] 21.6%

Clc1nc(Nc2ccccc2)nc(Nc2ccccc2)n1
inactive: [1] 45.8% | [2] 82.8% | [3] 112% | [4] 101% | [5] 86.1% | [10] 96.5% | [6] 91.9% | [8] 121% | [9] 94.6%

COc1ccc(Cl)cc1NC(=O)c1c(NC(=O)C(F)(F)C(F)(F)F)sc2c1CCCCC2
active: [1] 4.32% | [2] -31.9% | [5] 7.67% | [10] -19.6% | [8] -3.45% | [9] 3.81%
inactive: [3] 10.5% | [4] 21.6% | [6] 20.3%

C[C@]12C[C@H]1CC[C@]1(C)[C@@H]2CC[C@@]23C[C@H](CC[C@H]21)[C@@](O)(CO)C3
inactive: [1] 63.3% | [2] 95% | [3] 102% | [4] 92.9% | [5] 110% | [10] 113% | [6] 104% | [8] 99.6% | [9] 97.7%

CCCCc1ccc(Nc2nnc(SCC(=O)NC(=O)NCC)s2)cc1
active: [1] 9.38%
inactive: [2] 85% | [3] 74.1% | [4] 96.8% | [5] 104% | [10] 195% | [7] 104% | [8] 60.6% | [9] 103%

Cn1c(COC(=O)NCCc2ccccn2)nc2c(N3CCOCC3)nc(Cl)nc21
active: [1] 3.5% | [2] -22.7% | [3] 4.96% | [4] -65% | [5] -59.3% | [6] -92.3% | [7] -88% | [8] -25%
inactive: [9] 18.9%

CCCCCCCCCCCCC1CCC/C=C\CCC(=O)O1 (stereo unspecified)
inactive: [1] 71.4% | [2] 94% | [3] 100% | [4] 102% | [5] 109% | [10] 95.3% | [6] 102% | [8] 107% | [9] 102%

CC(=O)O[C@]1(C(C)=O)CC[C@H]2[C@@H]3C=C(Cl)C4=CC(=O)CC[C@]4(C)[C@H]3CC[C@@]21C
inactive: [1] 92.1% | [2] 92.7% | [3] 101% | [4] 101% | [5] 100% | [10] 107% | [7] 121% | [9] 99.6%

COc1cc(NCC(O)CN(CC(C)C)CC(C)C)c2nc(C)ccc2c1 (stereo unspecified)
inactive: [1] 102% | [2] 99.4% | [3] 87.2% | [4] 122% | [5] 40.2% | [6] 86.9% | [7] 53.2% | [8] 85.1% | [9] 92%

C=C1C(=O)O[C@H]2[C@H]1CC/C(COC(=O)NCCc1c[nH]c3ccc(Cl)cc13)=C\CC[C@@]1(C)O[C@@H]21
active: [1] -4.62% | [2] -31.9% | [3] -43.6% | [4] -11.3% | [5] -80.8% | [6] -83.9% | [7] -96.4%
inactive: [8] 22.8% | [9] 33.9%

CCCCCCc1nc2nc(Cl)c(Cl)nc2[nH]1
inactive: [1] 62.9% | [2] 28.2% | [3] 71.9% | [4] 97.4% | [10] 92% | [6] 57.7% | [7] 40.2% | [8] 76.4% | [9] 66.7%

Cn1c(=O)c2[nH]c(CCCc3nc4c([nH]3)c(=O)n(C)c(=O)n4C)nc2n(C)c1=O
inactive: [1] 129% | [2] 107% | [3] 90.4% | [4] 122% | [5] 118% | [8] 116% | [9] 109%

FCc1nc2nc(Cl)c(Cl)nc2[nH]1
inactive: [1] 95.9% | [2] 97% | [3] 102% | [4] 93.3% | [10] 97.1% | [6] 108% | [7] 108% | [8] 101% | [9] 107%

C(=C\c1n(Cc2ccc3ccccc3c2)c(-c2ccccc2)c(-c2ccccc2)[n+]1Cc1ccc2ccccc2c1)/c1ccccc1
active: [1] -37.4% | [2] -43.9% | [3] -65.3% | [4] -95% | [5] -85.8% | [6] -81.4% | [7] -90.3% | [8] -42.8% | [9] 8.24%

COC(=O)C(c1ccccc1)C(CC(=O)c1ccccc1)c1ccccc1 (stereo unspecified)
inactive: [1] 87.5% | [2] 71.1% | [3] 102% | [4] 93.3% | [10] 31.8% | [6] 83.3% | [7] 81.3% | [8] 102% | [9] 83.5%

Cc1ccc(-c2c(Br)c(OC(=O)CO[C@@H]3C[C@H](C)CC[C@H]3C(C)C)c(-c3ccc(C)cc3C)c(Br)c2OC(=O)CO[C@H]2C[C@@H](C)CC[C@@H]2C(C)C)c(C)c1
inactive: [1] 104% | [2] 94.3% | [3] 89.6% | [4] 102% | [5] 106% | [6] 108% | [7] 110% | [8] 98.9% | [9] 101%

CCNC(=O)c1[nH]cc(-c2ccc(OC)cc2)c1-c1cc(OC)cc(OC)c1
inactive: [1] 92.6% | [2] 87.7% | [3] 93.4% | [4] 99.6% | [5] 81.4% | [6] 80.3% | [7] 83.5% | [8] 87.1% | [9] 86.9%

O=C(Nc1ccc2ncnc(Nc3ccc(Oc4cccc(F)c4)c(Cl)c3)c2c1)c1ccc(CN2CCOCC2)cc1
active: [2] -16.4% | [3] 6.19% | [6] 0.971% | [9] 4.15%
inactive: [1] 18.6% | [4] 75.5% | [5] 20.3% | [7] 23.1% | [8] 46.6%

CCOC(=O)c1ccc(Nc2ccnc(SCC(=O)c3ccc(C#N)cc3)n2)cc1
inactive: [1] 54.1% | [2] 20.4% | [3] 22.8% | [4] 107% | [5] 65.2% | [6] 79% | [7] 79.1% | [8] 92.1% | [9] 41.5%

c1ccc(-c2nn(-c3ccccc3)[n+](-c3cccc4ccccc34)n2)cc1
inactive: [4] 48.1% | [5] 41.4% | [6] 10.6% | [9] 90.1%
active: [1] 4.45% | [2] 0.0671% | [3] -43.5% | [7] 8.96% | [8] 8.44%

Cc1ccc(Nc2cc(=S)nc(N)[nH]2)cc1C
inactive: [1] 97.5% | [2] 100% | [3] 97.4% | [4] 100% | [5] 108% | [6] 96% | [7] 115% | [8] 98.6% | [9] 105%

CC1(c2ccccc2)NC(=O)N(CC(=O)Nc2cccc(I)c2)C1=O (stereo unspecified)
inactive: [1] 71.1% | [2] 74.1% | [3] 91.9% | [4] 89.7% | [5] 90.3% | [7] 90.2% | [8] 44.9% | [9] 92.7%

COc1ccc(C(O)c2cc3c(N)c(C(=O)Nc4ccc(Cl)cc4)sc3nc2C)cc1 (stereo unspecified)
active: [1] -9.53% | [2] 5.22% | [7] -35.7% | [8] 7.82%
inactive: [3] 30.6% | [4] 46.8% | [5] 38.4% | [6] 33% | [9] 16%

COc1ccc(C(=O)/C=C/c2ccc(OCc3ccccc3)c(OC)c2)cc1OC
active: [2] -3.1%
inactive: [1] 11.2% | [3] 17.4% | [4] 107% | [10] 91% | [6] 84.3% | [7] 10.3% | [8] 94.7% | [9] 36.4%

Clc1nc(Cl)c2ncn(CCOCCn3cnc4c(Cl)nc(Cl)nc43)c2n1
active: [1] -75.9% | [2] -52.8% | [3] -83.2% | [4] -85% | [5] -86.1% | [6] -95.6% | [7] -97.4% | [8] -42.5% | [9] -56%

COc1cc(NCCN(CC(C)C)C2CCCC2)c2ncccc2c1
inactive: [1] 82.6% | [2] 99.2% | [3] 84.9% | [4] 96.4% | [5] 36.6% | [6] 86.8% | [7] 83.1% | [8] 84.2% | [9] 86.6%
